Results filed as inconclusive are left out. The source made the active and inactive calls.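 The calls were made as follows, unless noted: active = GFP response, as percent of the DMSO control, above the screen-wide mean plus 3 SD, about 139; inconclusive = no response measured because the compound's own fluorescence interfered; inactive = the rest.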
How the values were obtained:
[1] = yeast TOR pathway RPL19A-GFP modulators, primary screen, cell-based, S. cerevisiae, multiplex flow cytometry (AID 1862; in the data active = percent of DMSO control GFP below about 86%;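 also: lower values mimic rapamycin by blocking the RPL19A rise seen in DMSO cells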); settings: S. cerevisiae RPL19A-GFP strain, flow cytometry fluorescence, 3 h; at 10 µM; stronger effect = lower value
[2] = modulators of MEP2-GFP levels in yeast, primary screen, S. cerevisiae, multiplex flow cytometry (AID 1867);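 also: median GFP channel fluorescence of barcode-gated MEP2-GFP cells measured by flow cytometry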; settings: S. cerevisiae MEP2-GFP strain, 3 h, at 10 µM, stronger effect = higher value, 100% means same as DMSO wells
[3] = modulators of CIT2-GFP expression in yeast, primary screen, S. cerevisiae, GFP fusion, multiplex flow cytometry (AID 1870;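 active = percent response above a set limit, the screen-wide mean plus 3 SD, cut at about 130% in these data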;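 also: barcoded CIT2-GFP strain pooled with four other GFP strains with rapamycin as positive control; median GFP fluorescence per well over plate mean of DMSO wells so 100% = DMSO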); settings: 3 h, at 10 µM, stronger effect = higher value
[4] = modulators of LAP4-GFP expression in yeast, primary screen, S. cerevisiae, multiplex flow cytometry (AID 1873;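 active = GFP signal, as percent of the solvent control, above the screen mean plus 3 SD, about 149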); settings: 3 h, at 10 µM, stronger effect = higher value
[5] = modulators of AGP1-GFP expression in yeast TOR pathway, primary screen, cell-based, multiplex flow cytometry, S. cerevisiae (AID 1887;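 active = GFP signal above the screen-wide mean plus 3 SD, that is over about 124.5% of the solvent control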;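 also: AGP1-GFP fusion strain of S. cerevisiae within a five-strain barcoded multiplex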); settings: 3 h, at 10 µM, stronger effect = higher value
[6] = RPL19A-GFP modulators, yeast TOR pathway, confirmation, cell-based, S. cerevisiae, flow cytometry, cherry picks, mother/daughter gates (AID 2270;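 active = GFP response below 50% of the DMSO control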); settings: S. cerevisiae RPL19A-GFP strain, 3 h, at 10 µM, stronger effect = lower value, 100 = same GFP as DMSO wells
[7] = LAP4-GFP expression modulators in yeast, confirmation, cell-based, cherry picks, flow cytometry, mother/daughter gates (AID 2271;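 active = GFP response above 150% of the DMSO control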;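 also: ratio of sample to DMSO plate mean so 100% equals DMSO level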); settings: S. cerevisiae LAP4-GFP strain, 3 h, at 10 µM, stronger effect = higher value, 100 means same as DMSO control
[8] = modulators of MEP2-GFP levels in yeast, confirmation, S. cerevisiae, flow cytometry GFP, cherry picks (AID 2272;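 active = GFP response above 150% of the DMSO control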;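 also: ratio of well signal to plate DMSO mean so 100% equals DMSO level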); settings: S. cerevisiae MEP2-GFP strain, 3 h, at 10 µM, stronger effect = higher value
[9] = modulators of CIT2-GFP expression in yeast, confirmation, S. cerevisiae, GFP fusion, cherry picks, mother/daughter gates (AID 2274;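 active = GFP response above 150% of the DMSO level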); settings: S. cerevisiae CIT2-GFP strain, flow cytometry, 3 h, at 10 µM, stronger effect = higher value
[10] = inhibitors of CD8+ T cell-vesicle binding, pilot screen, LFA-1/ICAM-1 modulator project, MLPCN validation set, flow cytometry (AID 2523;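 active = response below a set limit, under 55% cells CD8-positive and vesicle-bound, and CD8 cells' 90th-percentile brightness under 279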;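 as to vesicle binding response: mean PE anti-B7-1 fluorescence of CD8+ cells relative to row control; 100% = QL9-loaded vesicles with DMSO vehicle in the same plate row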); settings: 2C mouse CD8+ T cells, at 7 µM, stronger effect = lower value; double positive events: measured here: CD8+/vesicle+ event percentage
[11] = measured here: daughter cell gate
[12] = measured here: mother cell gate
[13] = measured here: daughter cell gate response
[14] = measured here: mother cell gate response

Cc1ccc(OCCCCn2ccnc2C)c(C)c1
percent of DMSO control GFP [1]: 97.3% (inactive)
GFP response vs DMSO [2]: 99.6% (inactive)
percent response of DMSO control [3]: 95.7% (inactive)
GFP response vs DMSO [4]: 103% (inactive)
GFP response, % of DMSO [5]: 110% (inactive)
GFP response vs DMSO [6]: 99.6% (inactive)
GFP response vs DMSO [6, 11]: 99.4%
GFP response vs DMSO [6, 12]: 101%
GFP response relative to DMSO [7]: 99.8% (inactive)
GFP response relative to DMSO [7, 13]: 99.7%
GFP response relative to DMSO [7, 14]: 100%
GFP response vs DMSO [8]: 112% (inactive)
GFP response, % of DMSO [9]: 98.4% (inactive)
GFP response, % of DMSO [9, 11]: 100%
GFP response, % of DMSO [9, 12]: 97.7%
double positive events [10]: 59.6%
vesicle binding response [10]: 179% (inactive)

COc1ccc(C2=CC(=O)C=CC2=O)cc1
percent of DMSO control GFP [1]: 84.7% (active)
GFP response vs DMSO [2]: 105% (inactive)
percent response of DMSO control [3]: 68.5% (inactive)
GFP response vs DMSO [4]: 144% (inactive)
GFP response, % of DMSO [5]: 91.9% (inactive)
GFP response vs DMSO [6]: 109% (inactive)
GFP response vs DMSO [6, 11]: 114%
GFP response vs DMSO [6, 12]: 104%
GFP response relative to DMSO [7]: 119% (inactive)
GFP response relative to DMSO [7, 13]: 120%
GFP response relative to DMSO [7, 14]: 122%
GFP response vs DMSO [8]: 117% (inactive)
GFP response, % of DMSO [9]: 108% (inactive)
GFP response, % of DMSO [9, 11]: 111%
GFP response, % of DMSO [9, 12]: 103%
double positive events [10]: 64.5%
vesicle binding response [10]: 146% (inactive)

CC(=O)Nc1ccccc1O
percent of DMSO control GFP [1]: 87.8% (inactive)
GFP response vs DMSO [2]: 152% (active)
percent response of DMSO control [3]: 102% (inactive)
GFP response vs DMSO [4]: 85.3% (inactive)
GFP response, % of DMSO [5]: 86.6% (inactive)
GFP response vs DMSO [6]: 99% (inactive)
GFP response vs DMSO [6, 11]: 101%
GFP response vs DMSO [6, 12]: 99.8%
GFP response relative to DMSO [7]: 93.8% (inactive)
GFP response relative to DMSO [7, 13]: 98.7%
GFP response relative to DMSO [7, 14]: 93.1%
GFP response vs DMSO [8]: 100% (inactive)
GFP response, % of DMSO [9]: 110% (inactive)
GFP response, % of DMSO [9, 11]: 105%
GFP response, % of DMSO [9, 12]: 113%
double positive events [10]: 61.6%
vesicle binding response [10]: 142% (inactive)

O=C1ON=C(c2ccc(Cl)cc2)/C1=C/c1ccc(O)cc1
percent of DMSO control GFP [1]: 108% (inactive)
GFP response vs DMSO [2]: 95.2% (inactive)
percent response of DMSO control [3]: 112% (inactive)
GFP response vs DMSO [4]: 98.2% (inactive)
GFP response, % of DMSO [5]: 87.4% (inactive)
GFP response vs DMSO [6]: 101% (inactive)
GFP response vs DMSO [6, 11]: 105%
GFP response vs DMSO [6, 12]: 96.8%
GFP response relative to DMSO [7]: 90.2% (inactive)
GFP response relative to DMSO [7, 13]: 95.6%
GFP response relative to DMSO [7, 14]: 89%
GFP response vs DMSO [8]: 100% (inactive)
GFP response, % of DMSO [9]: 111% (inactive)
GFP response, % of DMSO [9, 11]: 114%
GFP response, % of DMSO [9, 12]: 104%
double positive events [10]: 60.6%
vesicle binding response [10]: 94.3% (inactive)

NS(=O)(=O)c1cc2c(cc1C(F)(F)F)NC(Cc1ccccc1)NS2(=O)=O (configuration not stated)
percent of DMSO control GFP [1]: 89.8% (inactive)
GFP response vs DMSO [2]: 140% (active)
percent response of DMSO control [3]: 106% (inactive)
GFP response vs DMSO [4]: 82.5% (inactive)
GFP response, % of DMSO [5]: 90.8% (inactive)
GFP response vs DMSO [6]: 95% (inactive)
GFP response vs DMSO [6, 11]: 96%
GFP response vs DMSO [6, 12]: 97.1%
GFP response relative to DMSO [7]: 97.7% (inactive)
GFP response relative to DMSO [7, 13]: 96.5%
GFP response relative to DMSO [7, 14]: 97.5%
GFP response vs DMSO [8]: 97.5% (inactive)
GFP response, % of DMSO [9]: 102% (inactive)
GFP response, % of DMSO [9, 11]: 104%
GFP response, % of DMSO [9, 12]: 104%
double positive events [10]: 64.3%
vesicle binding response [10]: 176% (inactive)

O=C(/C=C/c1ccccc1)c1ccccc1
percent of DMSO control GFP [1]: 92.8% (inactive)
GFP response vs DMSO [2]: 139% (inactive)
percent response of DMSO control [3]: 96.6% (inactive)
GFP response vs DMSO [4]: 79.8% (inactive)
GFP response, % of DMSO [5]: 87.5% (inactive)
GFP response vs DMSO [6]: 98% (inactive)
GFP response vs DMSO [6, 11]: 100%
GFP response vs DMSO [6, 12]: 97.1%
GFP response relative to DMSO [7]: 97.7% (inactive)
GFP response relative to DMSO [7, 13]: 96.5%
GFP response relative to DMSO [7, 14]: 94.6%
GFP response vs DMSO [8]: 104% (inactive)
GFP response, % of DMSO [9]: 102% (inactive)
GFP response, % of DMSO [9, 11]: 106%
GFP response, % of DMSO [9, 12]: 99.1%
double positive events [10]: 68%
vesicle binding response [10]: 126% (inactive)

N#C/C(C(N)=O)=c1/ccc2c(c1)N1C3=C(CCCC3)CC3CCCCC31N=2 (configuration not stated)
percent of DMSO control GFP [1]: 104% (inactive)
GFP response vs DMSO [2]: 113% (inactive)
percent response of DMSO control [3]: 94.5% (inactive)
GFP response vs DMSO [4]: 170% (active)
GFP response, % of DMSO [5]: 105% (inactive)
GFP response vs DMSO [6]: 92.7% (inactive)
GFP response vs DMSO [6, 11]: 88.8%
GFP response vs DMSO [6, 12]: 93.3%
GFP response relative to DMSO [7]: 118% (inactive)
GFP response relative to DMSO [7, 13]: 115%
GFP response relative to DMSO [7, 14]: 123%
GFP response vs DMSO [8]: 101% (inactive)
GFP response, % of DMSO [9]: 88.9% (inactive)
GFP response, % of DMSO [9, 11]: 85.2%
GFP response, % of DMSO [9, 12]: 89.3%
double positive events [10]: 59.5%
vesicle binding response [10]: 108% (inactive)

CC(=O)O[C@]1(C(C)=O)CC[C@H]2[C@@H]3C[C@H](C)C4=CC(=O)CC[C@]4(C)[C@H]3CC[C@@]21C
percent of DMSO control GFP [1]: 98.4% (inactive)
GFP response vs DMSO [2]: 106% (inactive)
percent response of DMSO control [3]: 90.8% (inactive)
GFP response vs DMSO [4]: 84.8% (inactive)
GFP response, % of DMSO [5]: 95.7% (inactive)
GFP response vs DMSO [6]: 94.3% (inactive)
GFP response vs DMSO [6, 11]: 95.7%
GFP response vs DMSO [6, 12]: 97.2%
GFP response relative to DMSO [7]: 98.8% (inactive)
GFP response relative to DMSO [7, 13]: 97.9%
GFP response relative to DMSO [7, 14]: 98.5%
GFP response vs DMSO [8]: 93.3% (inactive)
GFP response, % of DMSO [9]: 101% (inactive)
GFP response, % of DMSO [9, 11]: 102%
GFP response, % of DMSO [9, 12]: 101%
double positive events [10]: 63.9%
vesicle binding response [10]: 241% (inactive)

CNCCC(Oc1ccc(C(F)(F)F)cc1)c1ccccc1 (configuration not stated)
percent of DMSO control GFP [1]: 89.8% (inactive)
GFP response vs DMSO [2]: 141% (active)
percent response of DMSO control [3]: 107% (inactive)
GFP response vs DMSO [4]: 83.1% (inactive)
GFP response, % of DMSO [5]: 90.3% (inactive)
GFP response vs DMSO [6]: 98.4% (inactive)
GFP response vs DMSO [6, 11]: 97%
GFP response vs DMSO [6, 12]: 99.1%
GFP response relative to DMSO [7]: 97.4% (inactive)
GFP response relative to DMSO [7, 13]: 95.6%
GFP response relative to DMSO [7, 14]: 101%
GFP response vs DMSO [8]: 102% (inactive)
GFP response, % of DMSO [9]: 93.9% (inactive)
GFP response, % of DMSO [9, 11]: 94.8%
GFP response, % of DMSO [9, 12]: 93.4%
double positive events [10]: 58%
vesicle binding response [10]: 142% (inactive)

COc1ccc(C(=O)NCC2OCCc3ccccc32)cc1 (configuration not stated)
percent of DMSO control GFP [1]: 90% (inactive)
GFP response vs DMSO [2]: 150% (active)
percent response of DMSO control [3]: 120% (inactive)
GFP response vs DMSO [4]: 107% (inactive)
GFP response, % of DMSO [5]: 107% (inactive)
GFP response vs DMSO [6]: 96.4% (inactive)
GFP response vs DMSO [6, 11]: 97.1%
GFP response vs DMSO [6, 12]: 97.2%
GFP response relative to DMSO [7]: 103% (inactive)
GFP response relative to DMSO [7, 13]: 102%
GFP response relative to DMSO [7, 14]: 104%
GFP response vs DMSO [8]: 102% (inactive)
GFP response, % of DMSO [9]: 98.3% (inactive)
GFP response, % of DMSO [9, 11]: 99.1%
GFP response, % of DMSO [9, 12]: 97.3%
double positive events [10]: 64.3%
vesicle binding response [10]: 122% (inactive)

CC(=O)c1ccc(CCCCCCCCCC(=O)O)s1
percent of DMSO control GFP [1]: 98.6% (inactive)
GFP response vs DMSO [2]: 97.4% (inactive)
percent response of DMSO control [3]: 66.4% (inactive)
GFP response vs DMSO [4]: 174% (active)
GFP response, % of DMSO [5]: 86.2% (inactive)
GFP response vs DMSO [6]: 99% (inactive)
GFP response vs DMSO [6, 11]: 96.7%
GFP response vs DMSO [6, 12]: 98.5%
GFP response relative to DMSO [7]: 108% (inactive)
GFP response relative to DMSO [7, 13]: 111%
GFP response relative to DMSO [7, 14]: 113%
GFP response vs DMSO [8]: 100% (inactive)
GFP response, % of DMSO [9]: 99.1% (inactive)
GFP response, % of DMSO [9, 11]: 93.2%
GFP response, % of DMSO [9, 12]: 101%
double positive events [10]: 60%
vesicle binding response [10]: 207% (inactive)

From PubChem BioAssay
